Experimental data from PubChem BioAssay (Tox21).
Where “and” joins values, the source holds several entries; their conditions need not be identical. Equal entries are not always repeated. Calls of active or inactive are those of the source. Calls follow the shape of the full dose curve.

These compounds were tested against Estrogen receptor (Homo sapiens) (UniProt P03372) (assay: qHTS assay to identify small molecule agonists of the estrogen receptor alpha (ER-alpha) signaling pathway (AID 743075;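 also: HEK293 GripTite cells with ER-alpha and UAS-driven beta-lactamase reporter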)). Conditions: HEK293 ER-alpha-UAS-bla, beta-lactamase FRET ratio, 18 h; series mostly up to 70.1 µM; activation: at the top concentration.
% is scaled to controls: 0 for no effect and ±100 for the full control effect; potency is read from the fitted curve at half-maximal effect.

Sequence of Estrogen receptor (Homo sapiens) (P03372 whole entry, looked up): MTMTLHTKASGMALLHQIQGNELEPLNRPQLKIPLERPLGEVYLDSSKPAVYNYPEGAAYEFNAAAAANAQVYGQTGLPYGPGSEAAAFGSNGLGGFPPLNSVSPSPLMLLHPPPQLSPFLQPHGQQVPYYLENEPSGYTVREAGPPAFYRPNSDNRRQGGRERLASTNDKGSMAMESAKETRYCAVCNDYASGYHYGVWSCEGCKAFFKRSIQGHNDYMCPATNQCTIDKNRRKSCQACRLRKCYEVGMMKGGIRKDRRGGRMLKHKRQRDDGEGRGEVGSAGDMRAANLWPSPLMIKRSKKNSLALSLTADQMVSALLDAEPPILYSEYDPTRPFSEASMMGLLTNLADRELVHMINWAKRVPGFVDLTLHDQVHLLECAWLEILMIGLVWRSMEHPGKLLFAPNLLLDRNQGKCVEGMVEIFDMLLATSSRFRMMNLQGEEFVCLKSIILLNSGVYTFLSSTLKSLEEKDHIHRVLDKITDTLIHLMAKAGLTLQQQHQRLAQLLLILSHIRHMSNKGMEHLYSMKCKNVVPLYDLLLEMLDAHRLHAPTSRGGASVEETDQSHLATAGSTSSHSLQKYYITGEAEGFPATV

SMILES	activation	Potency
CC(C)=CCN1CC[C@]2(C)c3cc(O)ccc3C[C@H]1[C@H]2C	4.4% (inactive)	–
CN[C@@]1(c2ccccc2Cl)CCCCC1=O	-1.53% (inactive)	–
CCNC1(c2cccs2)CCCCC1=O (stereo unspecified)	-0.483% [at 32.9 µM] (inactive)	–
CNC(C)CC1CCCCC1 (stereo unspecified)	-2.05% (inactive)	–
CN1CC[C@@]23CCCC[C@@H]2[C@@H]1Cc1ccc(O)cc13	10.9% (inactive)	–
CCCCNC(C)(C)[P+](=O)O	-1.94% (inactive)	–
C/C=C(\CC)C(=O)NC(N)=O	10.6% (inactive)	–
C[C@]12CCC(=O)C[C@@H]1CC[C@@H]1[C@@H]2CC[C@@]2(C)[C@H]1CC[C@]2(C)O	–	0.477 µM [inconclusive] (active)
Cc1nnc2n1-c1ccc(Cl)cc1C(c1ccccc1)=NC2	1.49% (inactive)	–
N#CC(C#N)=Cc1cc(O)c(O)c(O)c1	11.9% (inactive)	–
CCCSc1cc(OC)c(CCN)cc1OC	1.72% [at 79.1 µM] (inactive)	–
O=P1(N(CCCl)CCCl)NC(OO)CCO1 (stereo unspecified)	-1.83% (inactive)	–
COC(=O)[C@H]1[C@@H](OC(=O)c2ccccc2)C[C@@H]2CC[C@H]1N2C	-1.63% (inactive)	–
O=C1CN=C(c2ccccc2)c2cc(Cl)ccc2N1	-1.98% (inactive)	–
CC(C)[C@H]1C(=O)N2CCC[C@H]2[C@]2(O)O[C@](NC(=O)[C@@H]3C[C@@H]4c5cccc6[nH]cc(c56)C[C@H]4N(C)C3)(C(C)C)C(=O)N12	6.45% (inactive)	–
C[C@]12CC[C@H]3[C@@H](CCC4=C(Cl)C(=O)CC[C@@]43C)[C@@H]1CC[C@@H]2O	–	2.68 µM [inconclusive] (active)
CC(C)C[C@H]1C(=O)N2CCC[C@H]2[C@]2(O)O[C@](NC(=O)[C@@H]3C[C@@H]4c5cccc6[nH]cc(c56)C[C@H]4N(C)C3)(C(C)C)C(=O)N12	-2.58% (inactive)	–
[H+].[H+].[Hg+2].[O-]B([O-])[O-].[c-]1ccccc1	–	30.1 µM [inconclusive] (active)
C=CCC1([C@@H](C)CCC)C(=O)NC(=O)NC1=O	-2.47% (inactive)	–
C[C@@H](Cc1ccccc1)NCCC(c1ccccc1)c1ccccc1	-2.67% [at 32.9 µM] (inactive)	–
CC[C@H]1[C@@H]2C[C@H]3[C@@H]4N(C)c5ccccc5[C@]45C[C@@H](C2[C@H]5O)N3[C@@H]1O (stereo partly specified)	0.875% [at 32.9 µM] (inactive)	–
CC(N)Cc1ccc2c(c1)OCO2 (stereo unspecified)	-0.57% (inactive)	–
CN1c2ccccc2C(NCCCCCCC(=O)O)c2ccc(Cl)cc2S1(=O)=O (stereo unspecified)	4.14% (inactive)	–
CN[C@]1(c2ccccc2Cl)CCCCC1=O	0.0803% (inactive)	–
C[C@]12CC[C@@H]3c4ccc(OC(=O)N(CCCl)CCCl)cc4CC[C@H]3[C@@H]1CC[C@@H]2OP(=O)(O)O	–	21.3 nM [inconclusive] (active) and 16.9 nM [inconclusive] (active)
CC(=O)[C@@]1(O)CC[C@H]2[C@@H]3CCC4=CC(=O)CC[C@]4(C)C3(F)[C@@H](O)C[C@@]21C (stereo partly specified)	1.07% (inactive)	–
